Hits are enriched below; roughly 1.3% of the tested compounds scored in any of these assays.
PKA-R2B activ = PKA-R2B complex activation. P22694+P31323. PKA-R2B holoenzyme dissociation, Cy5-IP20 fluorescence polarization; R2B truncated from residue 108, S112A mutant; 0% DMSO only, 100% 113 µM cGMP. activation, % at 11.4 µM. 340,000 tested, 0.079% active;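 active means activation above a cutoff set at the mean over all compounds plus 3 SD, cut at about 18% in these data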;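 further: higher means more holoenzyme dissociation and a rise in polarization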
E coli Lon inh = E. coli protease La inhibition; 360,000 tested, 0.42% active; inhibition, % at 7.94 µM; purified E. coli Lon protease, fluorescence polarization; P0A9M0; AID 602123; in the data active means inhibition above about 13%, passing the limit was not always enough;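 further: 0% = enzyme with probe and DMSO and 100% = no enzyme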
Target sequence (P0A9M0 whole entry, looked up): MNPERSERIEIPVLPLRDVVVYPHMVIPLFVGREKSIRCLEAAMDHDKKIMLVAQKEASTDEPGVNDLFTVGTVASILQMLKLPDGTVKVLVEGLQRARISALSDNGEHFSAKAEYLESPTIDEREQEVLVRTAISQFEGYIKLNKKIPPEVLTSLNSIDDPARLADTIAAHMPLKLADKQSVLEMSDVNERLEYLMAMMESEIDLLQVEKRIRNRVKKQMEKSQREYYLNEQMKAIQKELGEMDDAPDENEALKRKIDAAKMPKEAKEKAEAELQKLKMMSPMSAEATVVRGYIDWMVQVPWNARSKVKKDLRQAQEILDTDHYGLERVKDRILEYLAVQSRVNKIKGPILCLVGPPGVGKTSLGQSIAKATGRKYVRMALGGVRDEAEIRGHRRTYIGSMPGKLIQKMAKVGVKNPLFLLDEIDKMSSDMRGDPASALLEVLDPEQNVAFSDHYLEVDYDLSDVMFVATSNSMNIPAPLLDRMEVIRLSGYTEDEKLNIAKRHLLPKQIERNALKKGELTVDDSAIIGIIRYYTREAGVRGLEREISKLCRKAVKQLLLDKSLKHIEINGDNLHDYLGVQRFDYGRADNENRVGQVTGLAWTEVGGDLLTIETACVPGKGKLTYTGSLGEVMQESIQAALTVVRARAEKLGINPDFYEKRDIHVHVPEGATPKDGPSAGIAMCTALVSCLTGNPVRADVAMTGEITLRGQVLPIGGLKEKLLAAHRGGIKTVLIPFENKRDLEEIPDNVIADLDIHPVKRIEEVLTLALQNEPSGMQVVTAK
PKA-R1A act = activators of PKA-R1A complex; P00514+P68181; PKA-R1A dissociation, Cy5-IP20 fluorescence polarization; scaled: DMSO 0%, 113 µM cGMP 100%; activation, % at 11.4 µM; 340,000 tested, 0.083% active; AID 504707;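 active means percent activation above the mean of all tested compounds plus 3 SD, cut at about 19% in these data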;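 further: higher means more PKAc released from R1A so a rise in polarization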
IDE act = activators of human insulin-degrading enzyme in cells; P14735; HEK cells, FAbeta-B cleavage, fluorescence polarization; 0% vehicle, 100% cell-free pure enzyme wells; activation, % at 5.96 µM; 340,000 tested, 0.073% active; AID 493087;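 active means activation above the mean of all tested compounds plus 3 SD, set per screening campaign, cut at about 17% in these data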
IDE inh = inhibits human insulin-degrading enzyme in HEK cells; P14735; FAbetaB cleavage, fluorescence polarization; inhibition, % at 5.59 µM; 320,000 tested, 0.41% active;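 active means percent inhibition above the average of all tested compounds plus 3 SD, set per screening campaign, cut at about 16% in these data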;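 further: IDE supplied by intact live HEK cells; FP after avidin binding of uncleaved biotin substrate so inhibition keeps polarization high; 0% = DMSO wells and 100% = 60 µM reference IDE inhibitor Ii1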
Rin1-Abl PPI inh = human Rin1-Abl interaction inhibition; P00519+Q13671; TR-FRET Rin1/Abl binding, biochemical; inhibition, % at 7.35 µM; 360,000 tested, 0.4% active; in the data active means inhibition above about 5%, passing the limit was not always enough
E coli Lon conf = E. coli Lon inhibition confirmation | 1,400 tested, 31% active | shares compounds with E coli Lon inh | inhibition, % at 7.94 µM | purified E. coli Lon, fluorescence polarization; in the data active means inhibition above about 16%;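 further: 0% = enzyme with probe and DMSO and 100% = no enzyme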
An asterisk follows results filed as active; / = no result shown; + = active, no number.

SMILES	PKA-R2B activ	E coli Lon inh	PKA-R1A act	IDE act	IDE inh	Rin1-Abl PPI inh	E coli Lon conf
COc1ccc(NC(=O)NNc2cc(N3CCOCC3)nc(N3CCOCC3)n2)cc1	8	34*	-8	6	-4	4	15
CN(C)c1cc(NC(=O)CNC(C)(C)CC(C)(C)C)c2ccccc2n1	0	-1	2	0	-3	3	/
CCN(CC)CCN1C(=O)C(=O)/C(=C(/O)c2ccncc2)C1c1ccccc1 (stereo unspecified)	3	-4	-2	2	-3	-3	/
CCOC(=O)C1=C(C)NC(=S)N(C(C)=O)C1c1ccccc1 (stereo unspecified)	-8	17*	0	3	6	-1	1
COC(=O)C1=C(C)NC2=C(C(=O)CCC2)C1c1ccc(-c2ccsc2C(=O)OC)o1 (stereo unspecified)	-1	18*	-1	4	4	-1	-27
F[B-](F)(F)c1cc2cc(Br)ccc2s1	-8	27*	-5	1	/	-1	40*
COc1ccc(OC)c(C(=O)COC(=O)c2cc(C)oc2C)c1	-9	27*	-14	9	4	-2	-7
Cc1oc(-c2ccccc2Cl)nc1CS(=O)CC(=O)NCCc1ccccc1 (stereo unspecified)	-2	6	-1	3	5	-2	/
O=C(COC(=O)C1CC(O)CN1S(=O)(=O)c1ccc(Cl)cc1)c1cccc(Cl)c1 (stereo unspecified)	8	72*	-11	5	-2	-2	-19
COc1cc2c(cc1OC)C(c1cccc(Cl)c1)CC(=O)N2 (stereo unspecified)	-3	-5	0	-4	/	1	/
Cc1ccc(-c2nc3ncccc3o2)cc1NC(=O)c1ccccc1	-2	-8	-9	8	-2	-2	/
Cc1cc(-c2ccccc2)nc(N/N=C/c2ccccc2)n1	2	3	10	-7	0	2	/
COc1ccc(Cl)cc1N(CC(=O)Nc1ccccc1C(=O)N1CCCC1)S(C)(=O)=O	-5	18*	1	1	-2	0	-6
O=C(CSCc1nc2c(nnn2Cc2ccc(F)cc2)c(=O)[nH]1)Nc1cccc(C(F)(F)F)c1	-3	16*	0	-4	-6	2	-7
COc1cc(OC)cc(C(=O)NCc2ccc3c(c2)cc(C)n3C)c1	1	46*	12	-1	0	-2	6
CCCCn1c(=O)[nH]c2nc3cc(NC(C)=O)ccc3nc2c1=O	-7	35*	-2	-3	5	-8	33*
COc1ccc(CNC(=O)CN2C(=O)NC(C)(c3ccc(Cl)cc3)C2=O)cc1 (stereo unspecified)	10	0	-11	2	-7	-1	/
CC1=NN(c2ccccc2)C(=O)/C1=C/c1cccs1	-1	-7	-10	0	3	-1	/
C=CCOc1cccc(C2C(C(=O)c3ccc(C)o3)=C(O)C(=O)N2c2nccs2)c1 (stereo unspecified)	-5	55*	-10	6	-2	1	126*
Cn1cccc1Cc1nnc(SCC(=O)NC2CCCCC2)n1CCc1ccccc1	2	-18	-14	1	-4	-2	/
COc1cc(C(=O)OCC(=O)N2CCOCC2)c([N+](=O)[O-])cc1OC	-5	18*	-8	3	6	0	-4
Cc1ccccc1CC1(CO)CCCN(Cc2ccc(C#CC(C)(C)O)cc2)C1 (stereo unspecified)	-6	2	-17	3	1	0	/
Cc1ccc(OCc2nnc(SCC(=O)c3ccccc3)n2-c2ccccc2)cc1	-8	-4	-17	-3	2	0	/
Cc1ccc(Cn2nnc3c(=O)n(CC(=O)N4CCN(c5ccccc5)CC4)cnc32)cc1	-7	6	-5	-7	5	0	/
CCOC(=O)c1c(OCCO)noc1N	7	-2	10	-2	-5	3	/
SMILES	PKA-R2B activ	E coli Lon inh	PKA-R1A act	IDE act	IDE inh	Rin1-Abl PPI inh	E coli Lon conf
O=C(CSc1nnc2c(n1)[nH]c1ccccc12)Nc1ccc(S(=O)(=O)Nc2ncccn2)cc1	2	18*	7	0	/	7	28*
O=C1/C(=C\c2cccc(O)c2O)SC(=S)N1Cc1ccccc1	3	1	4	-28	9	-6	/
CCC(C)C(NC(=O)C1CCC(C)CC1)C(=O)NC(C(=O)OC)C(C)C (stereo unspecified)	-4	-4	-18	5	5	1	/
CCCCN1C(=O)N(C)C2C1N(C)C(=O)N2CCCC (stereo unspecified)	-8	-3	-9	-6	-4	4	/
CSc1ccc(C2C(C(=O)c3ccco3)=C(O)C(=O)N2c2nnc(SC)s2)cc1 (stereo unspecified)	-4	41*	-2	-3	11	-2	49*
CC(C)CC(NC(=O)c1ccc(Cl)cc1)C(=O)OCC(=O)c1ccc2c(c1)NC(=O)CO2 (stereo unspecified)	11	-9	2	6	7	3	/
Cc1c([N+](=O)[O-])nnn1-c1cc(Cl)cc(Cl)c1	0	28*	6	1	2	3	1
O=C1C2C(c3ccccc3)C=CC(c3ccccc3)C2C(=O)N1c1ccccn1 (stereo unspecified)	-6	8	1	6	4	0	/
COc1ccc(C(=O)N=C2SC3CS(=O)(=O)CC3N2c2ccccc2)cc1OC (stereo unspecified)	0	19*	6	3	4	-1	1
N=c1n(Cc2ccc(Cl)cc2)c2ccccc2n1CC(O)COc1ccccc1 (stereo unspecified)	-2	-6	-3	11	2	0	/
Cc1cc2oc(=O)cc(-c3cc4ccccc4o3)c2cc1O	7	4	10	-2	1	1	/
O=C(CCCn1c(=O)c2sccc2n(Cc2cc(=O)n3ccccc3n2)c1=O)NCc1ccco1	2	15*	-8	2	-1	0	0
COc1cccc(/C=N/NC(=O)c2ccc(=O)n(C)c2)c1OC	-10	22*	5	-4	-1	1	4
CCN(CC)S(=O)(=O)c1ccc(NC(=O)CC(NC(C)=O)c2ccccc2)cc1 (stereo unspecified)	-4	17*	3	-1	5	0	-5
Cn1c(=O)n(CC#N)c2ccccc21	-7	-15	0	4	3	4	/
Cc1ccc(S(=O)(=O)N2CCn3cccc3C2C)cc1 (stereo unspecified)	-14	21*	-4	-2	0	5	-5
Cc1[nH]nc2c1C1(CCOCC1)C(C#N)=C(N)O2	1	-1	-12	7	-2	2	/
OCC1(Cc2cccc(C(F)(F)F)c2)CCN(Cc2cc3ccccc3o2)CC1	4	12*	-2	-1	3	1	-7
Cc1ccccc1NC(=O)C1CCCN(c2ncnc3onc(-c4ccc(F)cc4)c23)C1 (stereo unspecified)	0	16*	4	-3	10	-3	-15
CCOC(=O)c1c(-c2ccccc2)nnn1-c1nc(OCC)nc(N2CCCCC2)n1	-4	-1	5	0	0	3	/
CSc1ccccc1NC(=O)CN(C)C(=O)Cn1c(=O)oc2ccccc21	-4	-9	-3	-1	0	-2	/

From PubChem
